The text below walks through data of PubChem BioAssay (Tox21).

Where “and” joins values, the source holds several entries; their conditions need not be identical. Equal entries are not always repeated. Inconclusive results are not listed. Some structures have more than one record in an assay (separate samples or runs), and their calls can disagree. Calls of active or inactive are those of the source. Unless noted, the call rests on the fitted dose curve; in most records, active means well fitted curve in the direction sought with a large enough effect in the repeat runs; inconclusive means weak or mixed curves; inactive means no such curve, though single readings can be large; an effect the other way counts as inactive or inconclusive.

Experiment [1] can be described thus: qHTS assay to identify small molecule agonists of the vitamin D receptor (VDR) signaling pathway - cell viability counter screen (AID 743224). Further: nearly all actives have a fitted effect of over 50% in size. Further: potency means the concentration at half of the fitted maximal effect. In outline: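 Compounds were pin-transferred onto VDR-bla cells plated 4 h earlier; following 16 h incubation at 37C, cell viability was quantified by CellTiter-Glo luminescence after 30 min at room temperature.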
(qHTS replaces the single test concentration by a dilution series.)

Experiment [2] in a line: qHTS assay to identify small molecule antagonists of the vitamin D receptor (VDR) signaling pathway - cell viability counter screen (AID 743225). Further: nearly all actives have a fitted effect of over 50% in size. In outline: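 Viability counter screen run in the same wells as the beta-lactamase reporter assay: HEK 293T VDR-UAS-bla cells, 16 h compound exposure at 37C with 3 nM (final) 1-alpha,25-dihydroxyvitamin D3. CellTiter-Glo luminescence, 30 min, room temperature.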

A short description of experiment [3]: qHTS assay to identify small molecule agonists of the NFkB signaling pathway (AID 1159509; active means well fitted curve in the direction sought with a large enough effect in the signal ratio in the repeat runs, not every such curve was filed as active; the % refers to the signal ratio; further: series mostly up to about 61 µM). In outline: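 Agonist activity was read as beta-lactamase-driven FRET change (460 and 530 nm emission, 405 nm excitation) following 1.5 hr substrate loading at room temperature. Beforehand, ME-180 NFkB-bla reporter cells were treated with compounds for 5 hr at 37 C.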

Experiment [4] in a line: qHTS assay to identify small molecule agonists of the NFkB signaling pathway - cell viability counter screen (AID 1159515; calls by dose curve; further: series mostly up to about 61 µM; nearly all actives have a fitted effect of over 55% in size). In outline:
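Parallel cytotoxicity counter screen in ME-180 cells carrying an NFkB-response-element beta-lactamase reporter, 2,000 cells/well. Compound exposure lasted 5 hr at 37 C, 5% CO2. Cell viability was quantified by CellTiter-Glo luminescence.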

Experiment [5] is described as follows: qHTS assay to identify small molecule agonists of the endoplasmic reticulum stress response signaling pathway (AID 1159516; active means well fitted activation curve with a large enough effect in the signal ratio in the repeat runs, not every such curve was filed as active; the % refers to the signal ratio). In outline:
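Using a HeLa line with an ESRE-driven beta-lactamase gene, agonist activity was measured by FRET substrate fluorescence (460 and 530 nm emission) after cells were treated with compounds for 5 hr at 37 C and 5% CO2.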

A short description of experiment [6]: qHTS assay to identify small molecule agonists of the endoplasmic reticulum stress response signaling pathway - cell viability counter screen (AID 1159517; calls by dose curve;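 further: HeLa cells carrying an ER stress response element beta-lactamase reporter; series mostly up to about 61 µM; nearly all actives have a fitted effect of over 50% in size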). In outline:
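In parallel with the ESRE reporter read, cytotoxicity was scored by CellTiter-Glo luminescence (30 min, room temperature) on HeLa ESRE-bla cells dosed for 5 hr.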

Experiment [7] is described as follows: qHTS assay to identify small molecule antagonists of the retinoid-related orphan receptor gamma (ROR-gamma) signaling pathway - cell viability counter screen (AID 1159520). Further: nearly all actives have a fitted effect of over 50% in size. Further: potency means the concentration at half of the fitted maximal effect. In outline: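 Tet-on ROR gamma CHO cells were given compounds for 2 hr, then doxycycline hyclate at 1 uM final, and incubated 16 hr at 37 C. Viability was measured as ATP content by CellTiter-Glo luminescence.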

Experiment [8] addresses Nuclear receptor ROR-gamma (Homo sapiens) (UniProt P51449). Put plainly: qHTS assay to identify small molecule antagonists of the retinoid-related orphan receptor gamma (ROR-gamma) signaling pathway (AID 1159521; further: nearly all actives have a fitted effect of over 50% in size; further: potency means the concentration at half of the fitted maximal effect). In outline:
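Luminescence readout (ONE-Glo, 30 min RT) after 16 h doxycycline induction; loss of signal scored as antagonism. CHO cells with TET-inducible RORγ and RORE-LUC reporter; compounds added 2 h before 1 uM final doxycycline.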

The nature of experiment [9]: qHTS assay to identify small molecule agonists of the AP-1 signaling pathway - cell viability counter screen (AID 1159525; calls by dose curve; further: nearly all actives have a fitted effect of over 55% in size). In outline:
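Same-well cytotoxicity counter screen of the Tox21 10K library in ME-180 cells. The readout is ATP-dependent luminescence after 5 h compound treatment. Data are normalised to DMSO and tetra n-octyl ammonium bromide controls.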

The nature of experiment [10]: qHTS assay to identify small molecule agonists of the AP-1 signaling pathway (AID 1159526; calls by dose curve).
The target in experiment [11] is Retinoic acid receptor RXR-alpha (Homo sapiens) (UniProt P19793). Briefly: qHTS assay to identify small molecule agonists of the RXR signaling pathway (AID 1159527; calls by dose curve; further: nearly all actives have a fitted effect of over 35% in size; further: potency means the concentration at half of the fitted maximal effect). In outline:
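Agonist mode; 9-cis retinoic acid positive control. HEK 293T UAS-bla reporter cells, 2% charcoal-stripped FBS, 16 hr compound exposure at 37 C/5% CO2. LiveBLAzer B/G FRET substrate 2 hr RT; ex 405, em 460/530 nm.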

Experiment [12] is described as follows: qHTS assay to identify small molecule agonists of the RXR signaling pathway - cell viability counter screen (AID 1159529). In outline: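 Luminescence from CellTiter-Glo (30 min, RT) measured viability in the same wells as the beta-lactamase reporter readout. Cells: GeneBLAzer RXR-alpha HEK 293T, 2% charcoal-stripped FBS. Compound exposure 16 hr, 37 C.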
Experiment [13] can be described thus: qHTS assay to identify small molecule antagonists of the retinoic acid receptor (RAR) signaling pathway (AID 1159552; further: nearly all actives have a fitted effect of over 50% in size). In outline:
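Luminescence from a RARE luciferase reporter in C3RL4 cells served as read-out. Cells received compounds together with 1 uM final retinol and incubated 6 hr at 37 C before detection reagent was added for 30 min at room temperature.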

A short description of experiment [14]: qHTS assay to identify small molecule agonists of the retinoic acid receptor (RAR) signaling pathway (AID 1159553). Further: potency means the concentration at half of the fitted maximal effect. In outline: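 Quantitative high-throughput format: the Tox21 10K library was tested on C3RL4 RARE-luciferase cells for 6 hr at 37 C and 5% CO2, with luminescence measured after a 30 min room-temperature reagent step.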
Experiment [15] is described as follows: qHTS assay to identify small molecule antagonists of the retinoid acid receptor (RAR) signaling pathway - cell viability counter screen (AID 1159551). Further: nearly all actives have a fitted effect of over 35% in size. In outline: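 ATP-based viability, C3RL4 cells, 6 h at 37 C with 1 uM final retinol co-added after compound; luminescence read 30 min post CellTiter-Glo, RT.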

Sequence of Retinoic acid receptor RXR-alpha (Homo sapiens) (P19793 whole entry, looked up): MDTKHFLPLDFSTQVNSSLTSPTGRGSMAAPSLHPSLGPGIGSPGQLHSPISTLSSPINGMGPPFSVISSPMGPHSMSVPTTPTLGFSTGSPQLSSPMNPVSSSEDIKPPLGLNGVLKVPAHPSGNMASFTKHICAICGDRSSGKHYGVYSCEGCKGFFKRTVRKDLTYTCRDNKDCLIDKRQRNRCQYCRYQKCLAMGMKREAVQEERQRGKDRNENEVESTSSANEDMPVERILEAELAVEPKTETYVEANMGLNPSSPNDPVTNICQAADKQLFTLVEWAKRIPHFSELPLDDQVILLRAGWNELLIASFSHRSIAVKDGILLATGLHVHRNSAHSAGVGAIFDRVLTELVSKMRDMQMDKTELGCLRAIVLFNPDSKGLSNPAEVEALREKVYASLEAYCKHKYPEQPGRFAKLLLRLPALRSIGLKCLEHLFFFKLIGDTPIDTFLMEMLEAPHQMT

On to `Nc1ncnc2nc[nH]c12`, for which the Potency entry in experiment [1], in [2], in experiment [4], in [5], in [6] and in [7] was “inactive” throughout. In addition, the Potency result in experiment [8], in experiment [9], in experiment [11], in experiment [12], in [13] and in experiment [14] was “inactive” each time. Moreover, the call in experiment [3] and in experiment [10] was inactive.
On to `OCCO`, for which the Potency result in experiment [1], in experiment [2], in [4], in experiment [5], in experiment [6] and in experiment [7] was “inactive” throughout. Further, the Potency entry in experiment [9], in experiment [11], in [12], in [15], in experiment [13] and in [14] was “inactive” throughout. Moreover, the compound was called inactive in [3] and in [10].
`O=C(Nc1ccc(Cl)cc1)Nc1ccc(Cl)c(Cl)c1`: the Potency is 19.4 µM (active) and 11 µM (active) in experiment [1]; 17.1 µM (active) in experiment [7]; 17.2 µM (active) in experiment [8]; 3.06 µM (active) and 3.35 µM (active) in experiment [14]. For the same compound, the outcome in experiment [3] was inactive. Moreover, the Potency entry in experiment [4], in [5], in [6], in experiment [9] and in experiment [13] was “inactive” in each case.
As to `CCCCC(CC)COC(=O)c1ccc(N(C)C)cc1` (stereo not given), the Potency entry in experiment [1], in experiment [4], in experiment [5], in [6], in [8] and in [9] was “inactive” throughout. Moreover, the Potency result in experiment [11], in experiment [12], in experiment [15] and in experiment [13] was “inactive” each time. For the same compound, the result in experiment [3] and in [10] was inactive.
On to `COC(=O)CCC(=O)OC`, for which the Potency entry in experiment [1], in experiment [2], in experiment [4], in experiment [5], in experiment [6] and in experiment [8] was “inactive” throughout. In addition, the Potency entry in experiment [9], in experiment [11], in experiment [12] and in experiment [15] was “inactive” in each case. Also, the outcome in experiment [3] and in experiment [10] was inactive.
Turning to `NNc1ccc(C(=O)O)cc1`, the Potency result in experiment [1], in experiment [2], in [4], in [5], in experiment [6] and in experiment [8] was “inactive” throughout. The Potency entry in experiment [9], in experiment [12], in experiment [15] and in experiment [13] was “inactive” in each case. Besides, the compound was classed as inactive in [3] and in [10]. Also, the Potency was 49.5 µM (active) in experiment [11]; 43.9 nM (active) and 24.6 µM (active) in experiment [14].
With `O=C(/C=C/c1ccccc1)OCc1ccccc1`, the Potency entry in [1], in experiment [2], in [4], in experiment [5], in experiment [6] and in experiment [8] was “inactive” in each case. For the same compound, the Potency entry in [9], in experiment [12], in experiment [15] and in [13] was “inactive” throughout. Further, the compound was called inactive in [3] and in experiment [10].
On to `C#C[C@]1(O)CC[C@H]2[C@@H]3CCc4cc(OC)ccc4[C@H]3CC[C@@]21C`, for which the Potency result in experiment [1], in experiment [4], in [5], in experiment [6], in experiment [8] and in experiment [9] was “inactive” each time. Besides, the Potency entry in experiment [11], in experiment [12], in [15] and in experiment [13] was “inactive” each time. The result in experiment [3] was inactive.
Take `CCCCC/C=C/C=C/C=O`: the Potency entry in experiment [1] was “inactive and 49 µM (active)”. In addition, the result in experiment [3] and in [10] was inactive. The Potency entry in [4], in experiment [6], in experiment [8], in experiment [9], in experiment [11] and in experiment [12] was “inactive” each time. For the same compound, the Potency result in experiment [15] is “inactive”.
For `CN(C)C(=N)N=C(N)N`, the Potency entry in experiment [1], in experiment [2], in [4], in [5], in experiment [6] and in experiment [9] was “inactive” throughout. In addition, the Potency entry in experiment [12] and in experiment [15] was “inactive” in each case. The outcome in [3] and in experiment [10] was inactive.
Turning to `CCOC(=O)C(C#N)=C(c1ccccc1)c1ccccc1`, the Potency entry in [1], in experiment [4], in experiment [5], in [6], in [9] and in [12] was “inactive” throughout. Besides, the Potency result in experiment [15], in experiment [13] and in experiment [14] was “inactive” each time. In addition, the outcome in experiment [3] and in [10] was inactive.
